Experimental data reported in PubChem BioAssay.

These compounds were tested on glycogen synthase kinase-3 (GSK3A per assay name; protocol says GSK3B) (assay: GSK3 binders on small-molecule microarrays, primary screen, biochemical, small-molecule microarray, 635 nm fluorescence, GSK3A (AID 1103; further: the record names both GSK3A and GSK3B)). Conditions: small-molecule microarray binding, fluorescence 635 nm; higher = more signal.
`[N-]=[N+]=Nc1ccccc1C[C@]1(C(=O)O)N=C(c2ccc(OCCCO)cc2)O[C@H]1c1ccccc1` was tested, and the composite z-score was 0.0096.
With `CN1C(=O)[C@@]2(Cc3ccccc3)N=C(c3ccc(OCCCO)cc3)O[C@H]2c2ccccc21` the composite z-score was 1.32.
Work on `NC(=O)[C@@H]1[C@H]2C(=O)O[C@H](c3ccccc3)[C@H](c3ccccc3)N2[C@H](c2ccc(OCCO)cc2)[C@@]12C(=O)Nc1ccc(C#CCCO)cc12` yielded a composite z-score of -0.168.
`Cc1ccc(S[C@]2(C(=O)NC(C)C)CC(=O)N(Cc3ccccc3Cl)[C@@H]2c2ccc(CO)cc2)cc1` showed a composite z-score of -0.628.
`CC(C)=CCCC(C)=CC(O)C1C=CC2C(=O)N(c3ccccc3)C(=O)C2N1Nc1ccccc1F` (stereo not drawn) showed a composite z-score of 0.403.
Compound `COc1cc2c(cc1OC)CN(C(=O)[C@@H]1[C@H]3C(=O)O[C@H](c4ccccc4)[C@H](c4ccccc4)N3[C@H](c3ccc(O)cc3)[C@@]13C(=O)Nc1ccc(C#CCCO)cc13)CC2` has a composite z-score of 0.422.
`COc1cc(NN2C(C(O)C3CCCCC3)C=CC3C(=O)N(C)C(=O)C32)cc(OC)c1OC` (stereo not drawn) showed a composite z-score of 1.17.
`CC(C)C(CO)N1C(=O)[C@@H]2[C@H]3C(=O)OCC=C[C@H]3OC23C=CCN(C(C)(C)C)C(=O)[C@@H]13` (stereo partly drawn) showed a composite z-score of -1.57.
`COC(=O)[C@@]1(Cc2ccc(OC)cc2)[C@H]2c3cc(C(=O)N4CCCC4)n(Cc4ccc(S(C)(=O)=O)cc4)c3C[C@H]2CN1C(=O)c1ccccc1` showed a composite z-score of 0.401.
`CCCNC(=O)[C@@]1(Sc2ccc(C)cc2)CC(=O)N(C2CCCCC2)[C@@H]1c1ccc(CO)cc1I` showed a composite z-score of 0.718.
Work on `CO[C@H]1O[C@H](CO)[C@@H](OC(=O)Nc2ccc(C#N)cc2)[C@@H]2OC(=O)[C@H](Cc3cccc(Br)c3)C/C=C/C[C@@H](Cc3cccc(Br)c3)C(=O)O[C@@H]12` yielded a composite z-score of -0.037.
For `COCCOC(=O)N1C(=O)[C@@]2(c3cc(C#CC4(O)CCCCCC4)ccc31)[C@H](C(=O)N1CCN(c3ncccn3)CC1)[C@H]1C(=O)O[C@H](c3ccccc3)[C@H](c3ccccc3)N1[C@@H]2c1ccccc1OCCO`, the composite z-score was 1.29.
Work on `CCCC=C(CCC)[C@@H](NC(=O)CCc1ccccc1)c1ccc(C(F)(F)F)cc1` yielded a composite z-score of 1.28.
For `CC(C)[C@H]1NC(=O)[C@@]23C(=O)N[C@@H](Cc4ccccc4)C2[C@H](C)[C@@]2(C)O[C@H]2C3/C=C/CCC/C=C/CNC(=O)[C@H](Cc2ccccc2)NC1=O` (stereo partly drawn), the composite z-score was 0.291.
`CCCCNC(=O)c1ccc(C#C[Si](C(C)C)(C(C)C)C(C)C)c(OC(C)=O)c1` was tested, and the composite z-score was 0.807.
`C=C(/C(=C/C[C@H](OC(=O)c1ccncc1)c1ccccc1OCCO)c1cnc2ccccc2c1)C(C)C` gave a composite z-score of 1.06.
With `COc1cc(NN2C(C(O)c3cc(OC)c(OC)c(OC)c3)C=CC3C(=O)N(c4ccccc4)C(=O)C32)cc(OC)c1OC` (stereo not drawn) the composite z-score was 1.3.
With `COC(=O)[C@@]1(Cc2ccccc2)[C@H]2c3cc(C(=O)N4CCCC4)n(CCSCCO)c3C[C@H]2CN1C(=O)c1ccccc1` the composite z-score was 0.954.
For `COCCOC(=O)N1C(=O)[C@@]2(c3cc(C#Cc4ccc(OC)cc4)ccc31)[C@H](c1ccc(OCCO)cc1)N1[C@H](c3ccccc3)[C@H](c3ccccc3)OC(=O)[C@H]1[C@@H]2C(=O)Nc1nc2ccccc2s1`, the composite z-score was 0.506.
`COCCOC(=O)N1C(=O)[C@@]2(c3cc(C#CCC(C(=O)OC)C(=O)OC)ccc31)[C@H](c1ccc(O)cc1)N1[C@H](c3ccccc3)[C@H](c3ccccc3)OC(=O)[C@H]1[C@@H]2C(=O)NC[C@H](O)c1ccccc1` was tested, and the composite z-score was 0.882.
`CCCCCCCCCCC(O)C1C=CC2C(=O)N(c3ccccc3)C(=O)C2N1Nc1ccccc1F` (stereo not drawn) was tested, and the composite z-score was -0.676.
Work on `COc1ccc(C(O)C2C=CC3C(=O)N(c4ccccc4)C(=O)C3N2Nc2ccc(C(C)C)cc2)c2ccccc12` (stereo not drawn) yielded a composite z-score of 1.29.
`O=C1C2C=CC(C(O)c3cc(C(F)(F)F)cc(C(F)(F)F)c3)N(Nc3ccccc3F)C2C(=O)N1c1ccccc1` (stereo not drawn) showed a composite z-score of 0.708.
Compound `C=C(CCCC)C(=O)CC[C@@H](OC(=O)c1cccnc1)c1ccc(OCCO)cc1` has a composite z-score of 0.704.
Work on `C=C(/C(=C/C[C@@H](OC(=O)c1ccncc1)c1cccc(OCCO)c1)c1cnc2ccccc2c1)C(C)C` yielded a composite z-score of 1.18.
`CC(C)CNC(=O)[C@@]1(c2ccc([N+](=O)[O-])cc2)CC(=O)N(C2CCCCC2)[C@@H]1c1ccc(CO)cc1` showed a composite z-score of 0.484.
`C[C@]1(C(=O)O)c2ccccc2C(=O)N(Cc2ccc(OC(F)(F)F)cc2)[C@H]1c1ccc(CO)cc1` gave a composite z-score of -0.502.
`C=C(COC)C(=O)CC[C@H](OC(=O)c1cccnc1)c1ccc(CO)o1` gave a composite z-score of 0.596.
